Experimental data from PubChem BioAssay AID1053143 (Broad Institute, 2014).
About 120 (3.5%) of roughly 3,400 compounds were called active. Not all results are given here. Measured potencies and affinities stand elsewhere. Unmarked numbers belong to inactive results. No rule for the calls is given here.

test: viability loss in HepG2 hepatoma cells – cell-based, ATP luminescence, cherry-pick, activator set 2, cytotoxicity control, dose response (AID 1053143); conditions: CellTiter-Glo ATP luminescence, 72 h; series mostly up to 26 µM; activity change, negative = cytotoxicity: at the top concentration

| SMILES | activity change, negative = cytotoxicity |
| --- | --- |
| CC(C)C1COC(c2cccc3ccccc23)=N1 (stereo unspecified) | -1.51% |
| CC(=O)c1ccc(NC(=O)c2ccn(C(=O)OCC(C)C)n2)cc1 | -22.6% |
| COc1ccc2cc(CCNC(=O)c3cccs3)c(=O)[nH]c2c1 | -6.15% |
| CCOC(=O)c1csc(NC(=O)c2cccs2)n1 | -11.3% |
| Cc1csc(=NC(=O)c2ccccc2)n1C | -4.28% |
| CC(C)C(=O)Nc1ccc(NC(=O)c2cc3ccccc3o2)cc1 | -10.1% |
| COc1ccc2nc(NC3=NCCC3)sc2c1 | -13.8% |
| CCOC(=O)c1cccc(NC(=O)c2ccc(F)cc2F)c1 | -13.7% |
| CS(=O)(=O)N1CCN(c2ccc(NC(=O)c3ccc(Br)o3)cc2)CC1 | -4.07% |
| CN1CCN(c2ccc(-c3ccnn3C(=O)Nc3ccccc3)cc2)CC1 | -18.8% |
| Cc1ccccc1Nc1nn2c(=O)c3ccccc3nc2s1 | -18.2% |
| COc1c(C(=O)NNC(=O)c2ccccc2)csc1Br | 3.9% |
| Oc1c(/C=N/c2ccccn2)sc2ccccc12 | -10.5% |
| CC(/C=N/Nc1nc2ccccc2[nH]1)=C\c1ccccc1 | -7.42% |
| Cc1ccc(/C=C/C(=O)c2nc3ccccc3[nH]2)cc1 | -0.116% |
| CC(C)C(OC(=O)C1=Cc2ccccc2OC1)C(=O)NCC1CCCO1 (stereo unspecified) | -10.3% |
| Cc1ccc2nc(-c3ccc(NS(=O)(=O)c4ccc(F)cc4)cc3)sc2c1 | -13.2% |
| Nc1ccc(-c2nc3ccccc3s2)cn1 | -7.55% |
| COc1ccc(OCc2cc(C(=O)N3CCOCC3)no2)c(Cl)c1 | -6.33% |
| O=c1cccc2n1Cc1cc3ccccc3nc1-2 | -2.27% [at 12 µM] |
| COc1ccc(C(=O)COC(=O)c2sccc2C)cc1OC | -0.285% |

| SMILES | activity change, negative = cytotoxicity |
| --- | --- |
| O=C(Nc1ccc(NC(=O)C2CC2)cn1)c1ccccc1Cl | -12.3% |
| O=C(Nc1ccc(C(=O)c2ccccc2)cc1)c1ccccc1 | -10% |
| Nc1ccccc1N=Nc1ccccc1N | -6.69% |
| CC(C)(C)OC(=O)N/N=C\C=C\c1ccc2c(c1)OCO2 | 2.12% |
| CCc1ccc(NC(=O)C(=O)c2ccccc2NC(C)=O)cc1 | -1.17% |
| O=C(Nc1ccc2c(c1)OCO2)N1CCCc2ccccc21 | 1.95% |
| COc1ccc(NC(=O)N2CCCc3ccccc32)cc1 | -6.43% |
| O=C(Nc1ccc(NC(=O)C2CCCCC2)nc1)c1cccs1 | 31.7% |
| COc1ccc(NC(=O)/C(=C\c2ccc3c(c2)OCO3)NC(C)=O)cc1 | -15.9% |
| COc1ccc2c(c1)CCC1C2=NN(/C(C)=C\C(C)=O)C1c1ccc(F)cc1 (stereo unspecified) | -1.99% |
| CCN(CC)c1cc(C)c(C#N)c2nc3ccccc3n12 | -21.3% |
| c1ccc(-c2ccc3ccccc3n2)cc1 | -17.4% |
| O=C(c1cccs1)N1CCN=C1SCc1ccc(F)cc1 | 11.9% [at 12 µM] |
| COc1ccc(-c2cn(Cc3ccc(C(=O)c4ccccc4)cc3)nn2)cc1 | -18% |
| O=C(N/N=C/c1ccc(Br)cc1)c1ccc(Br)o1 | 12.5% |
| CCc1ccc2cc3c(cc2n1)C(=O)c1ccccc1-3 | -15.3% |
| O=C(Nc1ccc(F)c(Cl)c1)c1ccccc1 | -28.6% |
| COc1ccc(NC(=O)Nc2ccc(F)c(Cl)c2)cc1 | -6.84% |
| COc1ccccc1NC(=O)CCC(=O)Nc1nnc(C2CCCCC2)s1 | -8.45% |
| COc1cccc(C=Cc2nccc3ccccc23)c1OC | -24% |
| O=C1c2ccccc2C(=O)C1c1ccnc2ccccc12 | 11.3% |

| SMILES | activity change, negative = cytotoxicity |
| --- | --- |
| C=CCSc1nc2c(cnn2-c2ccccc2)c(=O)n1N | -8.22% |
| Cc1ccc(OCC(=O)Nc2ccccc2[N+](=O)[O-])c(Br)c1 | 13.1% |
| O=c1c2ccccc2oc2cc(-c3ccc4cc[nH]c4c3)ccc12 | -6.73% |
| O=c1c2ccccc2oc2cc(NCCCN3CCOCC3)ccc12 | -6.64% |
| Cc1ccc(C)c(Nc2nc(N)c3ccccc3n2)c1 | -25.3% |
| Cc1ccccc1Nc1nc(N)nc(-c2oc3ccccc3c2C)n1 | -2.45% |
| Cc1ccc(-c2nc(Nc3ccccc3)n[nH]2)cc1 | -0.325% |
| Nc1ccccc1-c1nc2ccccc2[nH]1 | -14.4% |
| Nc1ccccc1-c1nc2ccccc2s1 | -14.9% |
| Nc1nc(CSc2ccccn2)nc(Nc2ccccc2)n1 | -20% |
| COc1ccc(-c2c3c(nc4sc(C(=O)Nc5ccccc5)c(N)c24)CCC3)cc1 | 3.45% |
| CN(CC(=O)Nc1cccc(F)c1)C(=O)CCNC(=O)c1ccco1 | 13.2% |
| CCOC(=O)c1ccc(S(=O)(=O)NCCNCc2ccccc2)cc1 | 27.4% [at 12 µM] |
| CCOC(=O)C1CCN(C(=O)c2cc3cc(C)ccc3[nH]2)CC1 | 7.79% |
| COC(=O)c1ccc2[nH]c(C3(O)CCCCC3)c(C)c2c1 | -11.6% |
| CC(C)c1ccc(N=C2N=C(N)c3ccccc32)cc1 | -8.99% |
| Cc1ccc(-c2noc(CSc3ccccc3)n2)cc1 | -12.3% |
| COc1ccc(NC(=O)c2ccc3c(c2)N(C)CCS3)cc1 | 0.622% |
| CCOc1ccc(NC(=O)c2ccc3c(c2)N(C)CCS3)cc1 | 0.299% |
| Cc1ccc(NC(=O)Nc2cnc3ccccc3c2)cc1 | -13.6% |
| c1ccc(-c2nc(-c3ccc(-c4ccon4)s3)no2)cc1 | 11.5% |

| SMILES | activity change, negative = cytotoxicity |
| --- | --- |
| CCCC(=O)N=C1SC2CS(=O)(=O)CC2N1c1ccc(-c2nc3ccc(C)cc3s2)cc1 (stereo unspecified) | -6.16% [at 6 µM] |
| O=c1c2c3c(sc2nc2n1CCCCC2)CCCC3 | 7.6% [at 12 µM] |
| O=C(CCc1ccccc1)Nc1ccc(NC(=O)c2ccco2)nc1 | 6.73% |
| Cc1ccc2cc(NC(=O)c3cccc(F)c3)ccc2n1 | -11.1% |
| O=C(Cc1ccccc1)Nc1ccc(NC(=O)c2ccco2)nc1 | 4.68% |
| O=C(Nc1ccc(NC(=O)c2ccco2)nc1)c1cccc(F)c1 | 3.89% |
| CC(=O)Nc1ccc2c(c1)C(=Nc1cccc(C)c1)c1ccccc1-2 | -8.52% |
| C/C(=N\OC(=O)Nc1ccc(Cl)cc1)c1ncc(C(F)(F)F)cc1N1CCOCC1 | -2.73% |
| O=C(CSc1nnc(-c2ccccn2)o1)Nc1ccccc1F | -19.4% |
| O=C(CSc1nnc(-c2cccnc2)o1)Nc1ccccc1F | -15.1% |
| CCOc1nc(N2CCOCC2)nc(C)c1[N+](=O)[O-] | -9.28% |
| Cc1ccc(NC(=O)c2ccc(F)cc2F)cc1 | -4.22% |
| c1ccc(-c2ccc(-c3ccccn3)s2)nc1 | -9.96% |
| c1ccc(-c2nnc(-c3ccccn3)nn2)nc1 | -17.4% |
| COc1ccc(-c2nnc(-c3ccc(C)cc3)o2)cc1 | -7.01% |
| COC(=O)c1ccc(-c2nc3ccc(C)cc3o2)cc1 | -4.62% |
| COc1cccc(-c2nnc(-c3ccc4ccccc4c3)o2)c1 | -4.7% |
| Cc1ccc2oc(-c3cccc(NC(=O)c4ccccn4)c3)nc2c1 | -21.7% [at 12 µM] |
